In PubChem BioAssay (NCI) one finds growth data, which are given here for 13 compounds.

Compounds without any hit were thinned out: in the full panel of roughly 83,000, 20% have a hit.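 Cells were grown in 96-well plates and exposed to the test compound at a single concentration for 48 hours; results are reported as percent growth, with values below 10 considered active.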 A number with no mark means an inactive call. Active and inactive are the calls of the source.

Common to all, as to experiment: NCI-60 one-dose screen, 48 h (100 = growth as untreated, 0 = no growth, -100 = all killed)
Common to all, as to conditions: 10 µM unless noted

For test [1], the system named is DU-145 prostate.
Test [2] deals with K-562 leukemia.
The subject of test [3] is MALME-3M melanoma.
Test [4] has as its system MDA-MB-231 breast.
The subject of test [5] is RXF 393 renal.
In test [6] the test system is SF-268 CNS.
Test [7] deals with SF-295 CNS.
In test [8] the test system is SF-539 CNS.
The subject of test [9] is UACC-257 melanoma.
The test system of test [10] is M14 melanoma.

Turning to `CCCCOc1nc2ccc(C)cc2cc1/C=C/C(=O)/C=C/c1ccc2c(c1)OCO2`, the growth is 82.8% in test [1]; 69.1% in test [2]; 106% in test [3]; 92.8% in test [4]; 108% in [5]; 75.4% in test [6]. Moreover, the growth in test [7] was 105%; in test [8] it was 109%; in test [9], 73.3%; in [10] it was 52.4%.
Consider `O=C(O)C(C(=O)O)c1cccc2ccccc12`, for which the growth was 105% in test [1]; 93.8% in [2]; 107% in test [3]; 108% in test [4]; 107% in test [5]; 98% in [6]. For the same compound, the growth in [7] was 101%; in test [8], 94.5%; in test [9], 88.1%; in [10], 101%.
For the compound `C=C1C(=O)O[C@H]2[C@H]1CC/C(COC(=O)N1CCC[C@H]1C(=O)Nc1ccc(OC)c(C(N)=O)c1O)=C\CC[C@@]1(C)O[C@@H]21`, the growth was 39.4% in [1]; 11.2% in [2]; 27.3% in test [3]; 46% in test [4]; -12.7% (active) in test [5]; 54.6% in [6]. Also, the growth was 90.1% in test [7], -4.09% (active) in test [8], 25.2% in [9] and 36.5% in test [10].
As for `COc1cc(/C=C/C(=O)/C=C/c2cc3ccc(Cl)cc3[nH]c2=O)ccc1O`, the growth is 45.9% in test [1]; 23.2% in [2]; 101% in test [3]; 45.9% in test [4]; 70.9% in test [5]; 72.2% in test [6]. Moreover, the growth in test [7] is 79.7%; in test [8], 105%; in [9], 90.8%; in test [10] it was 54.1%.
Consider `Cc1cccc(NC(=O)c2sc3nc4c(cc3c2N)CN(Cc2ccccc2)CC4)c1C`, for which the growth was 0.783% (active) in test [1]; 13.1% in [2]; 53.5% in test [3]; 45.2% in test [4]; 16.9% in test [5]; 41.4% in test [6]. Moreover, the growth in test [7] is 27.6%; in test [8], 19.8%; in [9], 87.9%; in test [10] it was 4.27% (active).
For the compound `Cc1nnc(/N=C2\NC(=O)/C(=C/c3ccsc3)S2)s1`, the growth in test [1] was 98.7%; in [2], 97.4%; in [3], 80.8%; in test [4] it was 108%; in [5], 99.8%; in test [6] it was 85.1%. In addition, the growth in test [7] is 85.9%; in [8], 99.7%; in [9] it was 108%; in test [10], 92%.
Turning to `COC(=O)CCc1cc(O)c2c(c1)[C@@H](C(=O)OC)[C@H](c1ccc(O)c(O)c1)O2`, the growth in [1] was 95%; in test [2], 26.2%; in [3] it was 66.8%; in test [4], 78.8%; in test [5] it was 88.5%; in [6], 74.1%. The growth in test [7] is 84.7%; in test [8], 74.5%; in test [9] it was 85.6%; in [10], 32.5%.
For the compound `CC[C@]12C=CCN3CC[C@@]4(c5ccc(OC)cc5N(C)[C@H]4[C@@](O)(C(=O)OC)[C@@H]1OC(=O)CCC(=O)O[C@H]1CC[C@H]4[C@@H]5CC[C@H]6CC(=O)CC[C@]6(C)[C@H]5CC[C@]14C)[C@@H]32`, the growth in test [1] is 43.7%; in [2], 8.73% (active); in test [3], 42.5%; in test [4], 34.6%; in [5] it was 25.9%; in test [6], 46.2%. In addition, the growth in test [7] was 7.7% (active); in test [8], 47.3%; in [9], 26.9%; in test [10], 26%.
Consider `COc1ccc2nc(-c3ccc(Cl)cc3)cc(-c3nnc(SCC(=O)Nc4ccc(/C(C)=N\O)cc4)o3)c2c1`, for which the growth is 25.9% in [1]; 15.9% in test [2]; 15.1% in test [3]; 39.7% in test [4]; 39.7% in test [5]; 33.1% in [6]. Besides, the growth in test [7] was 43%; in test [8], 68.4%; in test [9] it was 44.4%; in test [10] it was 30.3%.
For `O=C1Nc2ccc(Cl)cc2/C1=N/c1nc(-c2ccc(F)cc2)cs1`, the growth in test [1] was 69.8%; in [2], 14.6%; in [3] it was 53.6%; in test [4], 31.3%; in test [5], 37%; in [6] it was 46%. In addition, the growth is 39.6% in test [7], 48.6% in test [8], 36.5% in test [9] and 38.7% in [10].
Take `COc1cc(-c2csc(NC(=O)Nc3ccc(Cl)cc3)n2)cc(OC)c1OC`: the growth in test [1] is 36.3%; in [2] it was 9.22% (active); in [3], 61.3%; in test [4], 45.5%; in test [5], 23.4%; in test [6], 51.2%. Moreover, the growth in [7] is 18%; in test [8] it was 48.8%; in [9], 22.9%; in test [10], 21.1%.
Take `NC(=O)c1ccc(C2C3=C(CCCC3=O)OC3=C2C(=O)c2ccccc2C3=O)cc1` (stereo not given): the growth in [1] is 12.1%; in test [2], 5.5% (active); in [3] it was -16.3% (active); in [4], 5.67% (active); in test [5], 60%; in test [6], 9.54% (active). The growth in test [7] was 42.9%; in test [8] it was 0.536% (active); in test [9], -7.13% (active); in [10] it was -0.786% (active).
As for `N#Cc1c(-c2ccc(Cl)cc2)cc(-c2cc3ccccc3o2)nc1SCC(=O)c1ccc(Cl)cc1`, the growth in test [1] was 121%; in test [2], 118%; in test [3], 90.6%; in [4], 95.5%; in test [5], 116%; in test [6] it was 99.3%. The growth in test [7] is 90.1%; in [8] it was 112%; in [9] it was 112%; in [10], 96.9%.
